# In PubChem BioAssay:
# Active and inactive are the calls of the source.
# What was measured:
# [1] = binders of probe aFSTL3 on microarray, primary screen, stem cell growth factor project, biochemical, small-molecule microarray, fluorescence 635/667 (AID 1064); settings: higher = more signal;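 note: measures binding of the biotinylated anti-FSTL3 antibody to printed compounds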
# [2] = binders from COS7 lysate, DM2A8 probe, primary screen, torsin A project, cell lysate, small-molecule microarray, fluorescence 635/667 (AID 1065); settings: higher = more signal, COS7 lysate expressing mutant human TOR1A
# [3] = binders of probe aFGF2 on microarray, primary screen, stem cell growth factor project, biochemical, small-molecule microarray, fluorescence 635/667 (AID 1067); settings: higher = more signal;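 note: measures binding of biotinylated aFGF2 protein to printed compounds on slides; z-score merges feature fluorescence and signal-to-noise across triplicate slides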
# [4] = binders of probe aFGF10 on microarray, primary screen, stem cell growth factor project, biochemical, small-molecule microarray, fluorescence 635/667 (AID 1071); settings: higher = more signal;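 note: score merges 667 nm spot intensity and signal to noise from triplicate slides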
# [5] = biological target: Neurogenic locus notch homolog protein 2 (Homo sapiens) (UniProt Q04721); assay: Notch2 binders on small-molecule microarrays, primary screen, biochemical, small-molecule microarray, 635 nm fluorescence, stem cell growth factors (AID 1073); settings: Notch2 binding, higher = more signal
# [6] = biological target: Pro-neuregulin-1, membrane-bound isoform (Homo sapiens) (UniProt Q02297); assay: NRG1 binders on small-molecule microarrays, primary screen, psychiatric disease protein project, biochemical, small-molecule microarray, fluorescence 635/667 (AID 1075); settings: NRG1 binding, 635 nm fluorescence, higher = more signal;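 note: score combines 667 nm spot fluorescence with signal to noise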
# [7] = tested on: Neuregulin-1 EGF-like domain; assay: binders of neuregulin-1 EGF-like domain, primary screen, biochemical, small-molecule microarray, 635 nm fluorescence (AID 1081); settings: small-molecule microarray binding, higher = more signal;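 note: binding of the protein to compounds printed on small-molecule microarray slides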
# [8] = FRG1 promoter luciferase signal modulators, primary screen, FRG1 inhibition for FSHD, cell-based, C2C12 myotubes, firefly/Renilla luciferase, luminescence (AID 1084); settings: higher = more signal, called active from +8 up or from −8 down
# [9] = binders of probe aFST on microarray, primary screen, stem cell growth factor project, biochemical, small-molecule microarray, fluorescence 635/667 (AID 1086); settings: higher = more signal;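 note: score merges 667 nm fluorescence with signal-to-noise of each printed compound spot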
# [10] = binders of probe aHhip on microarray, primary screen, stem cell growth factor project, biochemical, small-molecule microarray, fluorescence 635/667 (AID 1087); settings: higher = more signal;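 note: score merges spot fluorescence at 667nm with spot signal to noise ratio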
# Sequence of Pro-neuregulin-1, membrane-bound isoform (Homo sapiens) (Q02297 whole entry, looked up, the tested form may be a part, canonical isoform): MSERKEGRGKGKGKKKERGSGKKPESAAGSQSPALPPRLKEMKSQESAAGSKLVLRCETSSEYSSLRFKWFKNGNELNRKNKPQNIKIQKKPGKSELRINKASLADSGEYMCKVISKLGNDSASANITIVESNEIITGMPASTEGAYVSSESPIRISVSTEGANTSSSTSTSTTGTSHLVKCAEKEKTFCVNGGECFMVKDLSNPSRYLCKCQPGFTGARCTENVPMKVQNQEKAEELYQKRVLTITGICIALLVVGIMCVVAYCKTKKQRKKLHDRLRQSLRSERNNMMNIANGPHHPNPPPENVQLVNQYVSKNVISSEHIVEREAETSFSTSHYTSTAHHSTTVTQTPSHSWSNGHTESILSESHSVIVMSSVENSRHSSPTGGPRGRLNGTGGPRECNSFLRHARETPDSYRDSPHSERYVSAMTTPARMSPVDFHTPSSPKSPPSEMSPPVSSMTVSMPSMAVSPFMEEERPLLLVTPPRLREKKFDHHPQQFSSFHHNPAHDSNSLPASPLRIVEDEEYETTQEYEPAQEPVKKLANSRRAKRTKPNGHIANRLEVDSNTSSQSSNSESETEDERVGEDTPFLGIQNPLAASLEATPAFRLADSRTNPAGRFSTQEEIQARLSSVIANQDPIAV
# Sequence of Neurogenic locus notch homolog protein 2 (Homo sapiens) (Q04721 whole entry, looked up, canonical isoform): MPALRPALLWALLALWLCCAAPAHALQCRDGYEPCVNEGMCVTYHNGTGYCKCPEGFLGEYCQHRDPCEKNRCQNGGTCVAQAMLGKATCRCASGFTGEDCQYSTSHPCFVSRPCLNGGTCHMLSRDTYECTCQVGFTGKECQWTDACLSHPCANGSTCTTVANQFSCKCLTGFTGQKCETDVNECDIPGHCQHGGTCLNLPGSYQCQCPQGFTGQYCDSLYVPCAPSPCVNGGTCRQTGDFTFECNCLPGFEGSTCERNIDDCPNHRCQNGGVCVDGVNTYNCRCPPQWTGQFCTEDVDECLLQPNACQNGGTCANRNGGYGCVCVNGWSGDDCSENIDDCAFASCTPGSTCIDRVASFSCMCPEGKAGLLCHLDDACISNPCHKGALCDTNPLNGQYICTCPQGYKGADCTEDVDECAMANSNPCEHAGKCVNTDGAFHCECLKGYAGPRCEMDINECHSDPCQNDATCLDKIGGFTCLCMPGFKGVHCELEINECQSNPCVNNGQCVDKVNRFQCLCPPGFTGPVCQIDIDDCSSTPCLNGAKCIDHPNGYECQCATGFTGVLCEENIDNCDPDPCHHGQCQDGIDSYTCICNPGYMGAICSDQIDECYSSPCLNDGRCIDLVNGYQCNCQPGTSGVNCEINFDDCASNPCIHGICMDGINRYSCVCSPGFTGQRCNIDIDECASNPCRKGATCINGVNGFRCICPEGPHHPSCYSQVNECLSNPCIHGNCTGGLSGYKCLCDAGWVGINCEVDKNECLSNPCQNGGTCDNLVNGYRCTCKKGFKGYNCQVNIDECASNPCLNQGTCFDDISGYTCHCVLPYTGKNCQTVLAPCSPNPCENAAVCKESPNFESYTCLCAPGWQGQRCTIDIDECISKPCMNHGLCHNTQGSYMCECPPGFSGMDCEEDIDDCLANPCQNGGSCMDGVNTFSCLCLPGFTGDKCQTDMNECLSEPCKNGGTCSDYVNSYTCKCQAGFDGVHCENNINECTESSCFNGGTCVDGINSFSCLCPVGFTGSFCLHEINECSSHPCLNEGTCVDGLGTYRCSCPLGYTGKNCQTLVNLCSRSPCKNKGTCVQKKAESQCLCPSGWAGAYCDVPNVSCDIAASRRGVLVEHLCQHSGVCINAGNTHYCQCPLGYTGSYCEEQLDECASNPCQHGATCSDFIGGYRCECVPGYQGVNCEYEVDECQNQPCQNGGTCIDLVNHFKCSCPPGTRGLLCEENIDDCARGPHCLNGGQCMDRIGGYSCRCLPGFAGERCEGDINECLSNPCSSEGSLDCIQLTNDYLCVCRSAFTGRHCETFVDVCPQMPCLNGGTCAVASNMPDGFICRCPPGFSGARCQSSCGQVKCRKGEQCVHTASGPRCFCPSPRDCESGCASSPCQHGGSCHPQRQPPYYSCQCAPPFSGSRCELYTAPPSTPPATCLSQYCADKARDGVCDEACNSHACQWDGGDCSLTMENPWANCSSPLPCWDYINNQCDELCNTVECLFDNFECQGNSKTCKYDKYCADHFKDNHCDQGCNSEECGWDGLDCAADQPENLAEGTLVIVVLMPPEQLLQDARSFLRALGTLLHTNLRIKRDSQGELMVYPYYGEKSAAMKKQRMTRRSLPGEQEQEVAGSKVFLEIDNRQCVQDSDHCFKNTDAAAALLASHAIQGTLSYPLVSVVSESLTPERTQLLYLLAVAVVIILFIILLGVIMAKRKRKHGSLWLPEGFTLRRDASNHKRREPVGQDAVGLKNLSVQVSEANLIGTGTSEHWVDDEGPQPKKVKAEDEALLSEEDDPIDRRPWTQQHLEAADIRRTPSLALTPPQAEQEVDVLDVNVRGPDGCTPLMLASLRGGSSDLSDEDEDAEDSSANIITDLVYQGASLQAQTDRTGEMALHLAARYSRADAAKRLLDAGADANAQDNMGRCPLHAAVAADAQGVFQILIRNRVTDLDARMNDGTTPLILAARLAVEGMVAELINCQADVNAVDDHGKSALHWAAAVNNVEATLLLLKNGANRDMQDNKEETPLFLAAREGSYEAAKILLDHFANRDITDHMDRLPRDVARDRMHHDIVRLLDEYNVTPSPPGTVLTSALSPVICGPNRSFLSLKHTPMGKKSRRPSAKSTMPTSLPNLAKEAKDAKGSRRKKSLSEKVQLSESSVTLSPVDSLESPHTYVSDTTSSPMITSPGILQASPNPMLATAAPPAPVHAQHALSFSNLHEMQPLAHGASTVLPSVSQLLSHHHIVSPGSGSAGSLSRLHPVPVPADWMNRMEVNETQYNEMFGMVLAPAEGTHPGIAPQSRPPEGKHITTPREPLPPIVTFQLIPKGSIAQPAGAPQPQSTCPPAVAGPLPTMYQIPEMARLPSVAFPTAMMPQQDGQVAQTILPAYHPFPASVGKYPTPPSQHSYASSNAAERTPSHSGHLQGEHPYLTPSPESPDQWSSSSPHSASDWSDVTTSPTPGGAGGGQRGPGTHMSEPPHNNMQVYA
SMILES,composite z-score [1],composite z-score [2],composite z-score [3],composite z-score [4],composite z-score [5],composite z-score [6],composite z-score [7],z-score [8],composite z-score [9],composite z-score [10]
CC(C)[Si]1(C(C)C)OCc2cc(C3CC3)nc(-c3ccccc3)c21,0.322,0.598,-0.119,-1.2,-1.27,-0.291,-0.531,-1.03 (inactive),-0.135,-0.261
C=C[C@H](OC)[C@@H](OC(=O)Nc1ccc(SC)cc1)c1ccc(O)c(F)c1,-0.0125,-0.22,-0.0493,0.2,0.474,0.756,1.03,4.46 (inactive),-0.212,0.109
O=C1O[C@H](c2ccccc2)[C@H](c2ccccc2)N2[C@H]1[C@@H](C(=O)NC[C@H](O)c1ccccc1)[C@]1(C(=O)Nc3ccc(C#CC4(O)CCCCCC4)cc31)[C@H]2c1ccc(OCCO)cc1,0.247,0.634,0.0589,0.577,1.19,1.02,1.24,1.04 (inactive),0.388,0.0024
CO[C@@H]1COC(=O)[C@H](C)NC(=O)CC=C[C@@H](C)[C@H](OC)COC(=O)[C@H](C)NC(=O)CC=C[C@H]1C,-0.348,0.395,-0.112,0.269,0.208,-0.0025,0.0912,0.0543 (inactive),0.0054,-0.146
Cc1ccc(S[C@]2(C(=O)NC(C)C)CC(=O)N(Cc3cc(C(F)(F)F)cc(C(F)(F)F)c3)[C@@H]2c2ccc(CO)cc2I)cc1,0.808,-0.666,-0.103,-0.345,-1.7,1.53,0.74,-0.321 (inactive),-0.666,-0.0994
COC(=O)C1=CC(c2ccc(CO)cc2)=CC(c2cccs2)N(Cc2cccc(OC(F)(F)F)c2)C=C1C(=O)OC (stereo not given),-0.0169,1.41,-0.0375,0.862,1.17,2.03,1.17,-0.497 (inactive),0.48,0.0866
N#Cc1ccc(NN2C(C(O)c3ccc(I)cc3)C=CC3C(=O)N(c4ccccc4)C(=O)C32)cc1 (stereo not given),0.0909,-0.0384,0.105,0.587,1.32,1.76,1.28,-2.73 (inactive),0.857,0.0854
CCCC=C(CCC)[C@@H](NS(=O)(=O)c1ccc(-c2ccccc2)cc1)c1ccc(C(=O)OC)cc1,0.184,-0.337,-0.0363,-0.198,0.268,-0.33,-0.656,1.55 (inactive),-0.212,-0.0994
CC(=O)NCCCC[C@@H]1NC(=O)[C@H]2C[C@@H](C(=O)NCCCCCCN(C)C)[C@@H](c3cccc(OCCO)c3)N2C1=O,0.0256,2.05,0.0996,1.24,1.54,0.681,1.35,2.92 (inactive),0.861,0.0053
COC(=O)[C@H]1[C@@H]2COc3ccccc3[C@H]2N[C@H]1C(=O)OC,-0.241,-0.0479,-0.139,0.255,0.419,0.281,0.428,0.44 (inactive),0.168,-0.189
C=CC[C@]1(C(N)=O)N=C(c2ccc(OCCCO)cc2)O[C@H]1c1ccccc1CN=[N+]=[N-],1.12,1.36,-0.0881,-0.333,0.0233,1.87,1.34,1.2 (inactive),0.326,-0.0994
CC(C)CNC(=O)[C@@]1(C)c2ccccc2C(=O)N(Cc2ccc(OC(F)(F)F)cc2)[C@H]1c1ccc(CO)cc1,1.39,-0.37,-0.0149,-0.925,-1.71,-0.81,0.257,-3.49 (inactive),-0.291,-0.353
COc1cccc([C@@H]2[C@@H](C)CC[C@H]3C(=O)N4[C@H](c5cccc(OC)c5)[C@@H](C)CC[C@H]4C(=O)N23)c1,-0.197,0.683,-0.0355,0.483,1.01,0.25,0.285,-1.21 (inactive),0.0794,-0.0994
O=C1C2C=CC(C(O)Cc3ccccc3)N(Nc3ccc([N+](=O)[O-])cc3)C2C(=O)N1c1ccccc1 (stereo not given),0.159,-0.0657,-0.06,0.699,1.15,1.83,1.33,1.19 (inactive),0.638,0.413
[N-]=[N+]=NCc1ccccc1C[C@]1(C(=O)N2CCCCC2)N=C(c2ccc(OCCCO)cc2)O[C@H]1c1ccccc1CN=[N+]=[N-],-0.0017,0.759,0.0342,0.765,0.776,1.63,1.19,-1.62 (inactive),1.29,0.142
CCCCCCc1nc(C2CC2)c(C)c2c1[Si](C(C)C)(C(C)C)OC2,0.411,0.159,-0.167,-0.588,-0.923,-0.322,-0.629,-0.139 (inactive),-0.266,-0.0672

SMILES,composite z-score [1],composite z-score [2],composite z-score [3],composite z-score [4],composite z-score [5],composite z-score [6],composite z-score [7],z-score [8],composite z-score [9],composite z-score [10]
C=C(CCCC)/C(=C/C[C@H](OC(=O)c1ccncc1)c1cccc(OCCO)c1)c1cc(C(=O)OC)ccc1OC,-0.195,0.422,0.0346,1.05,-0.0883,0.0742,0.952,5.01 (inactive),0.104,0.0854
C#CCNC(/C=C/c1ccccc1)CO (stereo not given),-0.383,0.329,-0.0973,0.41,0.495,-0.21,-0.0021,-0.156 (inactive),0.155,-0.0237
CC(C)[Si](OCC[C@H]1O[C@]2(C(=O)N(Cc3ccccc3)c3ccccc32)[C@@H](C)[C@@H]1[Si](C)(C)O)(C(C)C)C(C)C,-0.143,-0.149,-0.25,0.164,-0.0407,0.676,-0.0474,0.562 (inactive),0.292,0.0373
CO[C@H]1COC(=O)CC=C[C@@H](C)COC(=O)[C@@H](C)NC(=O)CC=C[C@@H]1C,-1.1,2.24,-0.138,-0.248,-0.604,-0.907,-0.228,-1.88 (inactive),0.219,0.0274
C[N+](C)(C)CCCCNC(=O)[C@H]1C[C@H]2C(=O)NCC(=O)N2[C@H]1c1cccc(OCCO)c1,-0.514,2.35,-0.0375,1.15,0.0841,0.309,1.43,1.73 (inactive),0.533,0.245
CC(=O)NCCCC[C@@H]1NC(=O)[C@@H]2C[C@H](C(=O)NCCCCCCN(C)C)[C@H](c3ccc(O)cc3)N2C1=O,-0.438,1.71,0.0513,1.19,0.734,1.56,1.51,4.01 (inactive),0.541,0.797
CC(C)(C)OC(=O)CC[C@]1(C(=O)NCCN2CCOCC2)N=C(c2ccc(OCCCO)cc2)O[C@H]1c1ccccc1CN=[N+]=[N-],0.182,1.16,0.0402,0.07,1.24,1.73,1.42,2.72 (inactive),0.278,-0.0672
CCN1C(C)=C(C(=O)OC)[C@@H](c2ccccc2)N2C(=O)[C@](O)(C(=O)OC)[C@@H](c3ccccc3)C(C(=O)c3ccccc3)=C12,-0.14,0.36,-0.0493,0.671,0.442,0.607,0.708,-4.12 (inactive),0.0486,0.141
CO[C@H]1COC(=O)CC=C[C@H](C)[C@@H](OC)COC(=O)[C@H](Cc2ccccc2)NC(=O)CC=C[C@@H]1C,-0.304,1.36,-0.167,-1.09,-1.79,-0.806,-1.09,-1.01 (inactive),-0.463,0.0524
C[C@H]1C2[C@H](Cc3ccccc3)NC(=O)[C@]23C(=O)N[C@H](Cc2ccccc2)C(=O)N[C@@H](Cc2ccccc2)C(=O)NC/C=C\C/C=C/C3[C@@H]2O[C@]12C (stereo not given in full),-0.446,0.107,-0.147,0.388,0.155,-0.384,-0.199,-0.293 (inactive),-0.137,0.122
C=CCN1C(=O)[C@]2(O[C@H](CCn3cc(CCO)nn3)[C@@H]([Si](C)(C)c3ccc(OC)cc3)[C@@H]2C)c2cc(NC(=O)c3ccc(OC)cc3)ccc21,0.615,0.473,0.0051,-0.0488,0.48,0.439,0.974,-2.48 (inactive),0.479,0.176
CN(C)CCCC[C@@H]1NC(=O)[C@@H]2C[C@H](C(=O)NCCCCCNC(=O)CS)[C@H](c3ccc(O)cc3)N2C1=O,0.174,0.522,0.0918,0.429,0.728,0.264,1.22,0.47 (inactive),-0.0694,0.382
CC(C)C[C@@H]1NC(=O)[C@H](CC(C)C)NC(=O)[C@@]23C(=O)N[C@@H](Cc4ccccc4)C2[C@H](C)[C@@]2(C)O[C@H]2C3/C=C/CC/C=C/CNC1=O (stereo not given in full),-0.3,-0.135,-0.0805,0.278,0.242,0.603,1,-0.298 (inactive),0.0226,-0.201
COCCOC(=O)N1C(=O)[C@@]2(c3cc(C#CCCO)ccc31)[C@H](c1ccc(OCCO)cc1)N1[C@H](c3ccccc3)[C@H](c3ccccc3)OC(=O)[C@H]1[C@@H]2C(=O)NC[C@H](O)c1ccccc1,-0.484,1.04,-0.0628,0.889,1.4,1.12,1.25,0.504 (inactive),0.788,0.152
CO[C@@H]1COC(=O)[C@H](C)NC(=O)CC=C[C@@H](C)[C@H](NS(=O)(=O)c2ccc(C)cc2)COC(=O)CC=C[C@@H]1C,-0.402,-0.0613,-0.0891,0.117,0.156,-0.32,-0.144,-0.364 (inactive),-0.181,-0.388
O=C1OCC=C[C@H]2OC34C=CCN(Cc5ccccc5)C(=O)[C@H]3N(CCO)C(=O)[C@@H]4[C@@H]12 (stereo not given in full),0.322,-0.0397,-0.149,-0.387,-0.338,2.05,0.699,-0.019 (inactive),-0.331,-0.236
